Results on 21 molecules are retold here after PubChem BioAssay (NCI).

Test [1] can be described thus: NCI Yeast Anticancer Drug Screen. Data for the rad50 strain (AID 155).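 Further: 0% = growth of vehicle-only cultures of the same strain.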 Particulars: S. cerevisiae rad50 strain growth inhibition; at 50.0 µM; stronger effect = higher value. An outline of the steps:
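Compounds were tested on a yeast strain with an engineered DNA damage repair alteration; the reported value is growth inhibition normalised to vehicle treatment.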

Test [2] in a line: NCI Yeast Anticancer Drug Screen. Data for the mec2-1 strain (AID 157). The following applies: S. cerevisiae mec2-1 strain, at 50.0 µM, stronger effect = higher value. An outline of the steps:
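Compounds were applied to mec2-1 yeast cells. Their growth was then compared with that of vehicle-treated cultures to give growth inhibition.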

The nature of test [3]: NCI Yeast Anticancer Drug Screen. Data for the sgs1 mgt1 strain (AID 161).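 Further: 0% = growth of cultures given vehicle only.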 The following applies: S. cerevisiae sgs1 mgt1 strain, at 50.0 µM, stronger effect = higher value. An outline of the steps: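 Compounds are added to genetically altered yeast, and growth is compared with cultures given vehicle alone to give percent inhibition.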
Test [4] in a line: NCI Yeast Anticancer Drug Screen. Data for the cln2 rad14 strain (AID 165).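 Further: 0% = growth equal to vehicle treated cultures.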 Particulars: S. cerevisiae cln2 rad14 strain, at 50.0 µM, stronger effect = higher value. An outline of the steps:
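Strain: cln2 rad14 yeast, altered in cell cycle control and DNA damage repair. Read-out: growth inhibition vs vehicle.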

The nature of test [5]: NCI Yeast Anticancer Drug Screen. Data for the bub3 strain (AID 167). The following applies: S. cerevisiae bub3 mutant strain, at 50.0 µM, stronger effect = higher value. An outline of the steps:
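Growth of a checkpoint-deficient yeast mutant is measured after compound exposure. Values represent inhibition relative to vehicle.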

Test [6] in a line: NCI Yeast Anticancer Drug Screen. Data for the mlh1 rad18 strain (AID 175). Particulars: S. cerevisiae mlh1 rad18 strain growth inhibition; at 50.0 µM; stronger effect = higher value. The gist of the method: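 A repair-deficient yeast strain is exposed to test compound, and growth is scored relative to vehicle-treated controls.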

“And” between values parts separate entries of the source, which are not always exact repeats. Equal entries are not always repeated. The panel holds about 79,000 compounds, 15% with a hit somewhere; the sample as a whole holds those more often. Unmarked numbers belong to inactive results. The source made the active and inactive calls. No stated cut-off is given here; in the data, active means growth inhibition above about 70%; inactive means the rest.

For the molecule `NC1=C(c2nc(-c3ccccc3)cs2)C(c2ccco2)c2c(c3ccccc3oc2=O)O1` (stereo unspecified), the growth inhibition was -4.7% in test [1]; 5.05% in test [2]; 23.8% in test [3]; 13.2% in test [4]; 6.35% in test [5]; 12.9% in test [6].

Consider `CCNC(Cc1ccccc1)C1CCCO1` (stereo unspecified), for which the growth inhibition is 3.15% in test [1]; -0.35% in test [2]; -15.6% in test [3]; 2% in test [4]; -18.4% in test [5]; -27.9% in test [6].

As to `O=C(CC(=O)C(F)(F)C(F)(F)C(F)(F)F)c1ccco1.[Ni]`, the growth inhibition in test [1] is 17.2%; in test [2] it was 3.8%; in test [3] it was 27.9%; in test [4] it was -9.9%; in test [5], 2%; in test [6] it was 34.6%.

In the case of `Cc1cc(OCC2=NCCN2)c(C)c(C)c1Cl`, the growth inhibition in test [1] was 44.3%; in test [2] it was 26.9%; in test [3] it was 36.1%; in test [4] it was 51%; in test [5] it was 9.2%; in test [6] it was 79.3% (active).

As for `O=C(CN1CCOCC1)c1ccc2ccccc2c1`, the growth inhibition was 10.1% in test [1]; 2.05% in test [2]; 8.4% in test [3]; -14.4% in test [4]; 17% in test [5]; 9.85% in test [6].

For the molecule `CCOP(O)(=S)OCC.[Yb]`, the growth inhibition in test [1] is 22.4%; in test [2], -2.45%; in test [3] it was -1.1%; in test [4], -22.7%; in test [5], -1.35%; in test [6] it was -7.4%.

For the molecule `CN(C)C(=S)Oc1c(Cl)cc(S(=O)(=O)F)cc1Cl`, the growth inhibition in test [1] is 35.4%; in test [2] it was 12.9%; in test [3], 15.2%; in test [4], 19.6%; in test [5] it was -6.5%; in test [6], 21.4%.

In the case of `CC1CC2C(CCC3(C)C2CC2(CC2)C3(C)O)C2(C)CCC(O)CC12O` (stereo unspecified), the growth inhibition in test [1] is 12.6%; in test [2] it was 8.55%; in test [3], 19.9%; in test [4], -50%; in test [5], -7.35%; in test [6], 1.9%.

As for `O=C(O)c1ccccc1.O=C(O)c1ccccc1.O=C(O)c1ccccc1.O=C(O)c1ccccc1.[Cu].[Cu]`, the growth inhibition in test [1] was 17.4%; in test [2], -10%; in test [3], 10.8%; in test [4] it was 3.85%; in test [5], 1.85%; in test [6] it was 17.1%.

Consider `Nc1ccccc1Nc1ccccc1C(=O)[O-].Nc1ccccc1Nc1ccccc1C(=O)[O-].[Zn+2]`, for which the growth inhibition in test [1] was -19.2%; in test [2], -7%; in test [3] it was -15.2%; in test [4] it was 10.2%; in test [5] it was -29.4%; in test [6], -7.55%.

For the molecule `CC1CN=C(Nc2ccc(F)c(Cl)c2)S1` (stereo unspecified), the growth inhibition in test [1] is -14.4%; in test [2], -16.1%; in test [3], -44.9%; in test [4], 8.65%; in test [5] it was -0.25%; in test [6], -22.9%.

As for `CCCCN1CCC2(CC1)COCc1ccccc12`, the growth inhibition in test [1] is 57.2%; in test [2], 34.3%; in test [3], 42%; in test [4], 28.7%; in test [5], 54.9%; in test [6], 44.1%.

`COc1ccc(-c2nc(-c3ccc(N=Cc4ccc(N(CCCl)CCCl)cc4)cc3)cs2)cc1`: the growth inhibition in test [1] is 58%; in test [2], 11.4%; in test [3], 57%; in test [4], 27.1%; in test [5], 11.5%; in test [6] it was 42.6%.

For the molecule `CC(C)C(Br)C(N)=O` (stereo unspecified), the growth inhibition was -36.1% in test [1]; -31.1% in test [2]; 9.75% in test [3]; -24.6% in test [4]; -2.85% in test [5]; -14.8% in test [6].

In the case of `CCCCOP(=O)(NCCOC)OCCCC`, the growth inhibition is -0.05% in test [1]; 8.05% in test [2]; -3.1% in test [3]; 6.9% in test [4]; 5.25% in test [5]; 10.2% in test [6].

For `O=C([O-])Cc1ccccc1.O=[N+]([O-])O.[Co+3].[NH2-].[NH2-].[NH2-].[NH2-].[NH2-]`, the growth inhibition in test [1] is 13.1%; in test [2] it was 12.5%; in test [3] it was 21.3%; in test [4] it was 11.9%; in test [5] it was 14.8%; in test [6] it was -5.9%.

Turning to `C[C@H](N)[C@H](O)c1ccccc1`, the growth inhibition was 7.45% and 0.25% in test [1]; -14.4% and 4.7% in test [2]; -7.4% and -7.8% in test [3]; -8.35% and -18.5% in test [4]; -4.3% and 0.95% in test [5]; -7.3% and -1.15% in test [6].

For `Cc1cc(Cl)ccc1NC(=O)/C(CC(=O)CC(c1ccccc1)c1c(O)c2ccccc2oc1=O)=N\O` (stereo unspecified), the growth inhibition is -14.9% in test [1]; -8.4% in test [2]; 3.05% in test [3]; -37.6% in test [4]; -29.1% in test [5]; -5.8% in test [6].

On to `CCCC(C)c1ccc(SOO)cc1.[Fe]` (stereo unspecified), for which the growth inhibition was 19.9% in test [1]; 4.05% in test [2]; -13.7% in test [3]; -17.5% in test [4]; 8.5% in test [5]; -6.6% in test [6].

Take `O=C1NC(=O)C2(O)NC(=O)NC2(O)N1` (stereo unspecified): the growth inhibition in test [1] was -27.1%; in test [2], -9.5%; in test [3], 3.15%; in test [4] it was -10.8%; in test [5], -22.4%; in test [6], 18.1%.

In the case of `NC1(O)C(=O)NC(=O)NC1=O`, the growth inhibition in test [1] was -21.4%; in test [2] it was -30%; in test [3] it was -18.9%; in test [4], -28.1%; in test [5] it was -4.05%; in test [6] it was 5.85%.
